# Active and inactive are the calls of the source. How the source made its calls: active means hit-call score of the fitted dose curve at least 0.9, where 1 is the maximum; inactive means score below 0.9.
# Assay: APR_HepG2_P-H2AX_24hr: Apredica 24-hour HepG2 Assay for H2AX Phosphorylation (AID 2282920)
# Settings: high-content imaging, actives raise or lower the signal
# Description: APR_HepG2_24hr is a cell-based, multiplexed-readout assay that uses HepG2, a human liver cell line, with measurements taken at 24 hours after chemical dosing in a 384-well plate.APR_HepG2_P-H2AX_24hr is one of 10 assay component(s) measured or calculated from the APR_HepG2_24hr assay. It is designed to make measurements of dna content, a form of viability reporter, as detected with fluorescence intensity signals by HCS Fluorescent Imaging technology.Data from the assay component APR_HepG2_P-H2AX_24hr was analyzed into 1 assay endpoint. This assay endpoint, APR_HepG2_P-H2AX_24hr, was analyzed with bidirectional fitting relative to DMSO as the negative control and baseline of activity. Using a type of viability reporter, measures of protein for gain or loss-of-signal activity can be used to understand the signaling at the pathway-level as they relate to the gene . Furthermore, this assay endpoint can be referred to as a primary readout, because this assay has produced multiple assay endpoints where this one serves a signaling function. To generalize the intended target to other relatable targets, this assay endpoint is annotated to the dna binding intended target family, where the subfamily is cellular response to DNA damage stimulus.
# Cells were treated with dimethyl sulfoxide (DMSO) as a solvent control at a final concentration of 0.5% v/v or with compounds in DMSO with a resulting final DMSO concentration of 0.5% v/v. Compound treatment was done at concentrations of 0.39, 0.78, 1.56, 3.12, 6.24, 12.5, 25, 50, 100, and 200 uM in duplicate on each plate. Cells were treated with compounds for 1, 24, or 72 hr. Carbonyl […] m-chloro-phenylhydrazone (CCCP) and taxol were used as positive controls for mitochondrial function and cytoskeletal stability, respectively; DMSO served as the negative control for this experiment. Cells were fixed by the direct addition of 50 uL formaldehyde in Hank's Balanced Salt Solution (HBSS) to a final concentration of 3.7%. After incubation in the fixation medium for 30 min at room temperature (293-298 K), cells were rinsed twice with HBSS and treated with cell permeabilization buffer (16 uL of 0.5% Triton X-100) for 10 min at room temperature (293-298 K) before labeling. For mitochondrial membrane potential and mitochondrial measurements, pre-fixed cells were incubated with 50 uL of MitoTracker Red CMXRos (Invitrogen) at a concentration of 250 nM for 30 min before fixation. In the remaining cases, post-fixed cells were labeled by incubation with a multiplexed mixture of primary antibodies in HBSS for 60 min at room temperature (293-298 K) to detect immunoreactivity of c-Jun (1:500), phospho-histone H3 (1:100), phospho-histone H2A.x (1:200), p53 (1:400), alpha-tubulin (1:200) and Hoechst 33342 (2 ug/mL). Cells were labeled for multiplexed imaging on two separate plates: a) Hoechst 33342, MitoTracker Red, phospho-histone H3, and alpha-tubulin, and b) Hoechst 33342, phospho-histone H2A.x, and c-Jun. A final rinse with HBSS (50 uL) was performed before analysis. The primary and secondary antibodies for the proteins were phospho-histone H3 (rabbit anti-phospho-histone H3 and FITC-donkey anti-rabbit IgG), phospho-histone H2A.x (mouse anti-phospho-histone H2A.x and FITC-donkey anti-mouse IgG), c-Jun (rabbit anti-phospho-c-Jun and Cy3-donkey anti-rabbit IgG), p53 (sheep anti-p53 and Cy5-donkey anti-sheep IgG), alpha-tubulin (mouse anti-alpha-tubulin and Cy5-donkey anti-mouse IgG). These antibodies are available as the CellCiphr HepG2 assay kit (Millipore).Digital images of each well were captured using a Cellomics ArrayScan VTI (Thermo Scientific Cellomics) (0.8 NA objective, 0.63x optical coupler, and XF-93 filter set) at 20x magnification. The images were acquired using the autofocus feature of the ArrayScan instrument, which entails the following steps. First, the camera focuses on channel 1 (Hoechst 33342), where nuclei are identified. Second, a Z offset of 1 um is used for capturing mitochondria (MitoTracker Red). […]
Compound,AC50,outcome
CCCCC(O)(Cn1cncn1)c1ccc(Cl)cc1Cl (stereo not given),109 µM (active),–
CCN(CC)c1nc(C)cc(OP(=S)(OC)OC)n1,–,inactive
CCOc1nc(F)cc2nc(S(=O)(=O)Nc3c(Cl)cccc3Cl)nn12,–,inactive
COCC(C)N(C(=O)CCl)c1c(C)csc1C (stereo not given),86.4 µM (active),–
CCCN(CC)CC1COC2(CCC(C(C)(C)C)CC2)O1 (stereo not given),–,inactive
CC(C)NC(=O)N1CC(=O)N(c2cc(Cl)cc(Cl)c2)C1=O,–,inactive
N#CN=C1SCCN1Cc1ccc(Cl)nc1,–,inactive
COCC(=O)N(c1c(C)cccc1C)C(C)C(=O)OC (stereo not given),–,inactive
Cc1c(COC(=O)[C@@H]2[C@H](/C=C(\Cl)C(F)(F)F)C2(C)C)cccc1-c1ccccc1,–,inactive
Cc1ccc(N=CN(C)C=Nc2ccc(C)cc2C)c(C)c1,154 µM (active),–
O=P(O)(O)CCCl,–,inactive
Cc1cc(C)nc(Nc2ccccc2)n1,–,inactive
COCc1cnc(C2=NC(C)(C(C)C)C(=O)N2)c(C(=O)O)c1 (stereo not given),–,inactive
CCSC(=O)N1CCCCCC1,–,inactive
OC(c1ccc(Cl)cc1)(c1ccc(Cl)cc1)C(Cl)(Cl)Cl,68.8 µM (active),–
CCCCC(C#N)(Cn1cncn1)c1ccc(Cl)cc1 (stereo not given),–,inactive
CCN(CC)C(=O)C(C)Oc1cccc2ccccc12 (stereo not given),–,inactive
CN/C(=N\[N+](=O)[O-])NCc1cnc(Cl)s1,–,inactive
Cn1c(-c2ccccc2)cc(-c2ccccc2)[n+]1C,–,inactive
CC1(C)C(C(=O)OC(C#N)c2cccc(Oc3ccccc3)c2)C1(C)C (stereo not given),–,inactive

Compound,AC50,outcome
CC(C)Oc1cccc(NC(=O)c2ccccc2C(F)(F)F)c1,–,inactive
CCOP(=O)(OCC)Oc1nc(Cl)c(Cl)cc1Cl,–,inactive
CCCC(=NOCC)C1=C(O)CC(CC(C)SCC)CC1=O (stereo not given),–,inactive
C=C(C)CN(CC)c1c([N+](=O)[O-])cc(C(F)(F)F)cc1[N+](=O)[O-],–,inactive
CCNP(=S)(OC)O/C(C)=C/C(=O)OC(C)C (stereo not given),–,inactive
CC1(C)CON(Cc2ccccc2Cl)C1=O,–,inactive
COC(=O)c1c(C(F)F)nc(C(F)(F)F)c(C2=NCCS2)c1CC(C)C,–,inactive
CSC(=O)c1c(C(F)F)nc(C(F)(F)F)c(C(=O)SC)c1CC(C)C,–,inactive
O=C(Nc1ccccc1-c1ccc(Cl)cc1)c1cccnc1Cl,–,inactive
COC(=O)NS(=O)(=O)c1ccc(N)cc1,–,inactive
Clc1nc(Cl)nc(Nc2ccccc2Cl)n1,–,inactive
Nc1c(Cl)c(F)nc(OCC(=O)O)c1Cl,–,inactive
CCOc1cc(C(C)(C)C)ccc1C1COC(c2c(F)cccc2F)=N1 (stereo not given),–,inactive
CC(C)(C)C(=O)C(Oc1ccc(Cl)cc1)n1cncn1 (stereo not given),–,inactive
Cc1cnc(C2=NC(C)(C(C)C)C(=O)N2)c(C(=O)O)c1 (stereo not given),–,inactive
CC(C)Nc1nc(Cl)nc(NC(C)C)n1,–,inactive
O=c1n(Cl)c(=O)n(Cl)c(=O)n1Cl,–,inactive
CCCCOCN(C(=O)CCl)c1c(CC)cccc1CC,–,inactive
CC(C)C1(C)N=C(c2ncccc2C(=O)O)NC1=O (stereo not given),–,inactive
CNC(=O)N(C)c1nnc(C(C)(C)C)s1,–,inactive
